In the supplement of paper PMC12350171:
Counter-ions that a name gives are not always drawn.

Experiments:
Conditions in all cases: 20 µM
[1] = test system: Salmonella enterica typhimurium; assay: growth AUC normalised to DMSO control (fraction of control); higher = less growth inhibition, active = hit call of the paper
How it was run: (§1)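 Pathogens passaged twice anaerobically were inoculated at a starting OD578 of 0.01 into pre-reduced mGAM plates with drug at 20 μM and 1% DMSO, sealed with breathable membranes. Haemophilus parainfluenzae medium was supplemented with hemin and NAD. OD578 was read hourly for 24 h, with three biological replicates. Growth-curve AUC was computed by the trapezoidal rule up to the exponential-to-stationary transition and normalised to DMSO controls on the same plate.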

[2] = test system: Shigella flexneri; assay: as above
How it was run: as §1

[3] = test system: Vibrio cholerae; assay: as above
How it was run: as §1

[4] = test system: Yersinia pseudotuberculosis; assay: as above
How it was run: as §1

[5] = test system: P. vulgatus RND KO; assay: growth AUC normalised to DMSO control (median) (fraction of control); higher = less growth inhibition, active = hit call of the paper
How it was run: (§2)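 In 96-well plates of mGAM seeded at OD578 0.01, strains that had been passaged twice overnight without oxygen were exposed to approved-drug library compounds at 20 μM with 1% DMSO. Hourly OD578 readings were taken for 24 h in an anaerobic incubator. The trapezoidal-rule area under the curve, with curves truncated at entry into stationary phase, was expressed relative to same-plate vehicle wells as the median of three biological replicates.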

[6] = test system: P. vulgatus WT; assay: as above
How it was run: as §2

[7] = test system: S. enterica typhimurium WT; assay: as above
How it was run: as §2

[8] = test system: S. enterica typhimurium tolC KO; assay: as above
How it was run: as §2

Measured: growth AUC normalised to DMSO control
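Wherever growth AUC normalised to DMSO control (median) is given: active when median AUC fell below 0.1.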

N=C(N)NCCN1CCCCCCC1 [Guanethidine sulfate]
inactive: [1] 1.01 | [2] 0.988 | [3] 1.04 | [4] 1.03 | [5] 1.02 | [6] 1.01 | [7] 1.01 | [8] 1.01

CO/N=C(\C(=O)N[C@@H]1C(=O)N2C(C(=O)O)=C(COC(C)=O)CS[C@H]12)c1csc(N)n1 [Cefotaxime sodium salt]
active: [1] 0.00568 | [2] 0.0409 | [3] 0.0691 | [4] 0.0555 | [5] 0.00835 | [6] 0.0141 | [7] 0.00974 | [8] 0.00366

C[N+](C)(C)CCOC(N)=O [Carbachol chloride]
inactive: [1] 1.03 | [2] 1.07 | [3] 1.08 | [4] 1.01 | [5] 1.09 | [6] 1.05 | [7] 1.01 | [8] 1.01

C[C@]12CC[C@@H]3c4ccc(O)cc4CC[C@H]3[C@@H]1CC[C@@H]2O [Estradiol-17 beta]
inactive: [1] 1.02 | [2] 1.01 | [3] 0.992 | [4] 1.01 | [5] 0.941 | [6] 0.941 | [7] 1.02 | [8] 0.997

Cc1cc(C)nc(NS(=O)(=O)c2ccc(N)cc2)n1 [Sulfamethazine sodium salt]
inactive: [1] 0.985 | [2] 0.986 | [3] 0.982 | [4] 1.01 | [5] 0.996 | [6] 0.988 | [7] 0.992 | [8] 1.01

CC(=O)Nc1ccc(OCC(O)CNC(C)C)cc1 (stereo not given) [Practolol]
inactive: [1] 1 | [2] 1.03 | [3] 1.02 | [4] 1.01 | [5] 1.02 | [6] 1.06 | [7] 1.02 | [8] 1.02

CCCNC(C)C(=O)Nc1c(C)csc1C(=O)OC (stereo not given) [Articaine hydrochloride]
inactive: [1] 0.949 | [2] 1.03 | [3] 1.08 | [4] 1.03 | [5] 1.04 | [6] 1.06 | [7] 1.01 | [8] 0.997

CCN(CC)C(=O)c1ccc(O)c(OC)c1 [Ethamivan]
inactive: [1] 0.981 | [2] 1.03 | [3] 1.03 | [4] 1 | [5] 1.04 | [6] 1.06 | [7] 1.01 | [8] 1.01

COc1cc2ncnc(Nc3ccc(F)c(Cl)c3)c2cc1OCCCN1CCOCC1 [Gefitinib]
inactive: [1] 1.01 | [2] 1.02 | [3] 1 | [4] 0.983 | [5] 1.07 | [6] 1.07 | [7] 1.01 | [8] 0.928

CCCCOC(=O)c1ccc(N)cc1 [Butamben]
inactive: [1] 0.994 | [2] 0.995 | [3] 0.989 | [4] 0.937 | [5] 1.03 | [6] 1.03 | [7] 0.998 | [8] 1.01

CNNCc1ccc(C(=O)NC(C)C)cc1 [Procarbazine hydrochloride]
inactive: [1] 1 | [2] 1.02 | [3] 1 | [4] 0.992 | [5] 1.06 | [6] 1.05 | [7] 1.01 | [8] 1

CC[N+](CC)(CC)CCC(O)(c1ccccc1)C1CCCCC1 (stereo not given) [Tridihexethyl chloride]
inactive: [1] 1 | [2] 1.03 | [3] 1.05 | [4] 1 | [5] 1.06 | [6] 1.07 | [7] 1.02 | [8] 0.686

O=C(O)c1cn(C2CC2)c2cc(N3CCNCC3)c(F)cc2c1=O [Ciprofloxacin hydrochloride monohydrate]
inactive: [6] 0.679
active: [1] 0.00833 | [2] 0.0218 | [3] 0.0273 | [4] 0.0762 | [5] 0.0296 | [7] 0.00642 | [8] 0.00798

COc1ccc(C(=O)c2ccccc2O)c(O)c1 [Dioxybenzone]
inactive: [1] 0.977 | [2] 0.983 | [3] 0.909 | [4] 0.982 | [5] 0.981 | [6] 1.01 | [7] 0.993 | [8] 0.951

Cc1c(Cl)cccc1Nc1ncccc1C(=O)O [Clonixin lysinate]
inactive: [1] 1 | [2] 0.989 | [3] 0.94 | [4] 1 | [5] 0.979 | [6] 1 | [7] 1.02 | [8] 0.954

CCc1cc(Cl)c(OC)c(C(=O)NC[C@@H]2CCCN2CC)c1O [(S,-) Eticlopride hydrochloride]
inactive: [1] 1 | [2] 1.01 | [3] 0.922 | [4] 0.986 | [5] 1.06 | [6] 1.03 | [7] 1 | [8] 0.947

Clc1ccc(Nc2nnc(Cc3ccncc3)c3ccccc23)cc1 [Vatalanib]
inactive: [1] 1.01 | [2] 1.05 | [3] 1.01 | [4] 1.02 | [5] 0.98 | [6] 0.992 | [7] 1.01 | [8] 0.966

COc1c(N2CCNC(C)C2)c(F)cc2c(=O)c(C(=O)O)cn(C3CC3)c12 (stereo not given) [Gatifloxacin]
active: [1] 0.0102 | [2] 0.0167 | [3] 0.0355 | [4] 0.0287 | [5] 0.0163 | [6] 0.0109 | [7] 0.0104 | [8] 0.0044

Clc1ccc(COC(Cn2ccnc2)c2ccc(Cl)cc2Cl)c(Cl)c1 (stereo not given) [Miconazole]
inactive: [1] 0.997 | [2] 1.01 | [3] 0.995 | [4] 1.03 | [5] 0.938 | [6] 0.927 | [7] 0.993 | [8] 0.98

Nc1nc(=S)c2ncn([C@@H]3O[C@H](CO)[C@@H](O)[C@H]3O)c2[nH]1 [Thioguanosine]
inactive: [3] 0.957 | [5] 1.03 | [6] 1.06 | [7] 0.849 | [8] 0.779
active: [1] 0.828 | [2] 0.0952 | [4] 0.826

NS(=O)(=O)Cc1noc2ccccc12 [Zonisamide]
inactive: [1] 1.01 | [2] 0.997 | [3] 0.997 | [4] 1 | [5] 1 | [6] 1 | [7] 0.998 | [8] 1.01

CS(=O)(=O)c1ccc(C2=C(c3ccccc3)C(=O)OC2)cc1 [Rofecoxib]
inactive: [1] 1.01 | [2] 0.99 | [3] 1.02 | [4] 0.995 | [5] 1 | [6] 1.03 | [7] 1 | [8] 0.98

CCN(CC)C(C)CN1c2ccccc2Sc2ccccc21 (stereo not given) [Ethopropazine hydrochloride]
inactive: [1] 0.972 | [2] 0.999 | [3] 0.918 | [4] 0.995 | [5] 0.272 | [6] 0.246 | [7] 0.993 | [8] 0.951

Clc1ccc2c(c1)CCc1cccnc1C2=C1CCNCC1 [Desloratadine]
inactive: [1] 1.02 | [2] 0.975 | [3] 1 | [4] 0.998 | [5] 0.959 | [6] 0.961 | [7] 0.988 | [8] 0.996

CC[N+](CC)(CC(=O)Nc1c(C)cccc1C)Cc1ccccc1 [Denatonium benzoate]
inactive: [1] 1.01 | [2] 1.02 | [3] 1.03 | [4] 0.982 | [5] 1.05 | [6] 1.09 | [7] 0.999 | [8] 1.01

COc1cc2nc(N(C)CCCNC(=O)C3CCCO3)nc(N)c2cc1OC (stereo not given) [Alfuzosin hydrochloride]
inactive: [1] 1.01 | [2] 1.03 | [3] 1.06 | [4] 0.978 | [5] 1.02 | [6] 1.08 | [7] 1.01 | [8] 1.01

CCN(CC)CCNC(C(=O)OCCC(C)C)c1ccccc1 (stereo not given) [Camylofine chlorhydrate]
inactive: [1] 0.992 | [2] 0.991 | [3] 0.953 | [4] 0.997 | [5] 1.01 | [6] 1.02 | [7] 1 | [8] 0.973

CCCCNc1ccc(C(=O)OCCOCCOCCOCCOCCOCCOCCOCCOCCOC)cc1 [Benzonatate]
inactive: [1] 1.01 | [2] 0.993 | [3] 0.996 | [4] 0.989 | [5] 1.01 | [6] 0.954 | [7] 1 | [8] 1

Cc1ncc([N+](=O)[O-])n1CC(C)O (stereo not given) [Secnidazole]
active: [5] 0.0215 | [6] 0.0204
inactive: [1] 0.996 | [2] 0.953 | [3] 0.99 | [4] 1 | [7] 1.01 | [8] 1

CC(=O)OCC(=O)[C@@]12N=C(C)O[C@@H]1C[C@H]1[C@@H]3CCC4=CC(=O)C=C[C@]4(C)[C@H]3[C@@H](O)C[C@@]12C [Deflazacort]
inactive: [1] 0.977 | [2] 0.992 | [3] 1 | [4] 0.999 | [5] 0.999 | [6] 1.01 | [7] 0.994 | [8] 0.987
